TWEAK Fn14 block: inhibitors of TWEAK-Fn14 interaction signaling; TWEAK-stimulated Fn14 reporter cells, luciferase luminescence, 8 h; inhibition, % at 10 µM; hit rate 2% among 360,000; AID 1159606; in the data active = inhibition above about 50%
KKLEB cytotox: counter-screen for CF NF-kB inhibitors: cytotoxicity | KKLEB CF airway cells viability, ATPlite luminescence, overnight; active compounds read low; cells stimulated with P. aeruginosa culture filtrate | hit rate 0.36% among 360,000 | activity change (cytotoxicity), % at 5 µM;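 active = corrected activity change at or below -50% at 5 µM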
HIF-2a inh: HIF-2a inhibition; 786-0 RCC cells HIF-2a reporter, luciferase luminescence, overnight; inhibition, % at 18.8 µM; hit rate 0.72% among 360,000;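 active = inhibition of the luminescence signal of 40% or more relative to plate controls, in a single-dose primary screen at 18.75 µM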
Peg3 prom inh: inhibitors of Peg3 promoter; HeLa PEG-Prom luciferase reporter, luminescence, overnight; hit rate 1.7% among 360,000; inhibition, % at 20 µM; AID 588405;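 active = inhibition of at least 50% at 20 µM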
TROY signal inh: TROY signaling inhibition | Q293 LMP1-TROYcd NF-kB luciferase reporter, 4 h | inhibition, % at 10 µM | hit rate 0.98% among 360,000 | AID 1347056;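 active = compounds whose plate-normalised and pattern-corrected inhibition of the luciferase reporter signal at the single screening dose is 50% or more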
CF NFkB inh: inhibitors of cystic fibrosis induced NF-kB | KKLEB NF-kB-GFP reporter, PAF-induced, GFP fluorescence overnight | inhibition, % at 5 µM | hit rate 0.86% among 360,000 | AID 588850;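 active = at least 50% inhibition at 5 µM, scaled per plate between neutral and stimulator controls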;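 also: PAF is a Pseudomonas aeruginosa culture filtrate used as stimulus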
Hits are given with their value; i = inactive; nt = not tested or not shown. Only some compounds are listed: those with a hit (about 4% of all), similar ones and a draw of the others.

SMILES	TWEAK Fn14 block	KKLEB cytotox	HIF-2a inh	Peg3 prom inh	TROY signal inh	CF NFkB inh
CCc1nc2ccccc2c(C(=O)OCC(=O)Nc2cccc(S(=O)(=O)N3CCOCC3)c2)c1C	97	i	i	77	68	i
CCOc1ncccc1C(=O)Nc1cccc(S(=O)(=O)N2CCCCC2)c1	i	i	i	i	i	i
Cc1ccc(S(=O)(=O)c2nc(S(C)(=O)=O)sc2NCC2CCCO2)cc1 (stereo not given)	87	i	i	i	nt	i
Cc1ccc(NC(=O)CSc2ncn[nH]2)cc1S(=O)(=O)N1CCOCC1	i	i	i	i	i	i
COc1ccc(N2CCN(c3ncnc4c3[nH]c3ccccc34)CC2)cc1	77	i	i	i	76	i
Cc1cc(O)c2c(c1O)C(=O)[C@]13C(=C2O)C(=O)[C@@H]2[C@@H](O)[C@H]1[C@@H]1[C@H](O)[C@H]3C(=O)C3=C(O)c4c(O)cc(C)c(O)c4C(=O)[C@]312	65	i	i	i	i	53
NC(=O)[C@@H]1CC2(CC(c3cccc(NC(=O)COc4ccc(Cl)cc4)c3)=NO2)CN1C(=O)COc1ccc(Cl)cc1 (stereo not given in full)	82	i	i	i	i	i
Oc1c(Cl)cc(Cl)cc1C=Nc1ccc2c(c1)OCCO2	75	i	i	i	63	i
N=c1c2c(ncn1CCCO)Oc1c(ccc3ccccc13)C2c1ccccc1 (stereo not given)	i	i	i	73	i	i
COc1cccc(/C=C2\CCc3ccccc3C2=O)c1	61	i	i	i	i	i
COC(=O)Cc1ccc(NC(=S)N2CCN(c3cc(Cl)ccc3C)CC2)cc1	56	i	i	i	i	i
Cc1cccc2cc(C#N)c(NCCCn3ccnc3)nc12	i	i	i	i	i	i
COC(=O)CCSc1cc(NCCOC(C)=O)c([N+](=O)[O-])c2nonc12	i	i	i	i	i	i
COc1ccc(/C=C/C(=O)NC(=S)NNC(=O)c2cnccn2)cc1	i	i	i	52	i	i
CCCCCn1c(N(C)Cc2ccccc2)nc2c1c(=O)[nH]c(=O)n2C	i	i	i	55	i	i
Cc1ccc2cc(CN(CC(C)C)S(=O)(=O)c3ccccc3)c(=O)[nH]c2c1	i	i	i	i	i	i
Cc1sc2ncnc(N3CCC(C(=O)NNC(=O)COc4ccc(Cl)cc4)CC3)c2c1C	87	i	i	i	50	i
Cc1nn(-c2ccccc2)c(C)c1C(=O)OCC(=O)N1c2ccccc2NC(=O)C1(C)C	i	i	i	59	i	i
CN(C)C(=O)c1cc(C(=O)c2ccccc2C(F)(F)F)c[nH]1	i	i	i	i	i	i
Cc1cc(-c2ccccc2)n2ncc(-c3ccccc3)c2n1	89	i	i	i	74	i
Fc1ccc(C2CCNCC2COc2ccc3c(c2)OCO3)cc1 (stereo not given)	i	i	i	61	i	i
Cc1[nH]c2ccccc2c1C(C#N)(C#N)C1C(=O)c2ccccc2C1=O	97	i	i	i	53	i
COc1cccc2cccc(/C=N/n3cnnc3)c12	i	i	i	i	i	i
COc1ccccc1N(CC(=O)N/N=C/c1ccccc1C(=O)O)S(C)(=O)=O	i	i	i	i	i	i
COc1cc(-c2nc(-c3ccccc3)c(-c3ccc(F)cc3)[nH]2)cc2c1OCO2	i	i	i	i	i	i
SMILES	TWEAK Fn14 block	KKLEB cytotox	HIF-2a inh	Peg3 prom inh	TROY signal inh	CF NFkB inh
COc1ccc(-c2cc(C(=O)N3CCCC3)no2)cc1	57	i	i	i	59	i
O=C(C1CC(=O)N(c2ccc3c(c2)OCCO3)C1)N1CCN(c2ccccc2O)CC1 (stereo not given)	i	i	i	i	i	i
N#C/C(=C(/O)COC(=O)CSc1ccc(Cl)cc1)c1nc2ccccc2[nH]1	i	i	i	75	i	i
COc1ccc(S(=O)(=O)N2CCC[C@H]2C(=O)N2CCC[C@H]2C(=O)NCc2ccncc2)cc1C	i	nt	i	nt	i	nt
Cc1ccnc(NC(=O)c2ccc3c(c2)OCO3)c1	55	i	i	i	i	i
CC1=CC(=C(C#N)C#N)C=C(C)N1CCN1CCNCC1	i	i	i	i	i	i
Nc1ccc(-c2nc3cc(N)ccc3s2)cc1	i	i	i	i	i	i
C=CCN1C(=O)N(CC=C)c2cccc3cccc1c23	i	i	i	i	66	i
CC(=O)Nc1ccc2[nH]c3ccccc3c2c1	i	i	i	i	i	i
N/C(Cc1ccc(Cl)cc1)=N\OC(=O)c1ccccc1	i	i	i	i	i	i
CCCCn1c(=O)[nH]c(=O)c2c1nc(-c1ccc(OC)c(Br)c1)n2CC(C)C	i	i	i	55	i	i
Cc1cc2oc3cc(NCCC4CCCN4C)ccc3c(=O)c2cc1C (stereo not given)	i	i	i	83	i	i
CS(=O)(=O)N(CC(=O)N1CCOCC1)c1cccc(Cl)c1	i	i	i	i	i	i
Cc1ccc(Sc2nc(-c3ccccc3)nnc2C(F)(F)F)cc1	i	i	i	105	i	i
Cc1ccc(C(=O)/C=C/c2ccc(-c3ccc(C)cc3)o2)cc1	i	i	i	73.6	i	i
Cc1sc2ncnc(N3CCC(C(=O)NNC(=O)COc4ccccc4Cl)CC3)c2c1C	i	i	i	i	i	i
CCOC(=O)/C=C/C(=O)OCC(=O)Nc1ccc(C)cc1	i	i	i	i	i	i
CCOC(=O)c1c(C)[nH]c(C(=O)OCc2nc3ccsc3c(=O)[nH]2)c1C	i	i	i	i	i	i
CCN(CC(=O)Nc1ccccc1C(F)(F)F)C(=O)CSCC(=O)Nc1cc(C)on1	i	i	i	i	i	i
Cc1ccc(-c2noc(C3CCN(C(=O)Nc4ccc(C#N)cc4)CC3)n2)o1	i	i	i	i	i	i
Cc1ccc(Cl)cc1N1CCN(S(=O)(=O)c2c(C(=O)N3CCOCC3)c(C)n(C)c2C)CC1	i	i	i	i	i	i
N#Cc1c(N)n(CCOC(=O)c2cccc(Br)c2)c2nc3ccccc3nc12	i	i	i	i	69	i
COc1ccc(N(C(=O)c2ccco2)S(=O)(=O)c2ccccc2)cc1	i	i	i	i	i	i
Cc1ccc(S(=O)(=O)N2CCN(c3cc4c(cc3[N+](=O)[O-])n(C)c(=O)n4C)CC2)cc1	i	i	i	i	50.6	i
O=c1/c(=C/c2ccc(O)c([N+](=O)[O-])c2)sc2nc3ccccc3n12	i	i	i	i	i	i
N#C/C(=C\c1cccs1)C(=O)NCc1ccccc1	i	i	i	i	i	i
Cc1ccc(CSc2nc(N)cc(=O)[nH]2)cc1	i	i	i	i	i	i

Bioassay records deposited in PubChem BioAssay by Sanford-Burnham Center for Chemical Genomics.
